IMPase inh: membrane-permeable compound that blocks inositol monophosphatase | P97697 | CHO-M1 cells, IP1 accumulation, HTRF TR-FRET ratio | inhibition (IP1 accumulation), % at 46.1 µM | 120,000 tested, under 10 active | AID 901; active = well fitted curve in the direction sought with a large enough effect in the signal ratio, not every such curve was filed as active; inconclusive = small, poorly fitted or top-dose-only effect, or a change in a side signal; inactive = no such curve, though single readings can be large or run the other way; the % refers to the signal ratio;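 note: cells stimulated with carbachol in lithium chloride buffer; plate controls were DMSO basal wells for no effect and reference inhibitor wells for full effect; higher means more IMPase inhibition seen as more IP1 and lower FRET ratio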
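CHO-M1, 2000 cells/well, cultured 16–30 h; cpd up to 46 uM; carbachol (50 uM solution, stimulation buffer w/ 50 mM LiCl, pH 7.4), 30 min 37C; IP-One TR-FRET, 10 min RT; Ex 320/Em 665, 620; Hill-fit AC50.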
ALDH1A1 inh: ALDH1A1 (human) enzyme inhibition | 220,000 compounds, 7.3% hits | Potency, µM (titrated, usually from 75.3 µM), for inactives: top-dose activity, negative = inhibition, most hits filed as inhibitors | P00352 | Purified ALDH1A1, NADH fluorescence, propionaldehyde substrate;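 note: potency is the fitted concentration of half-maximal effect; plate controls were no enzyme wells and a reference inhibitor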
HPGD inh: blocks human HPGD enzyme activity; purified HPGD, NADH fluorescence kinetic, PGE2 substrate; Potency, µM, inactives show at the top dose activity change, negative = inhibition, actives largely listed as inhibitors; 150,000 compounds, 4.3% hits; AID 894; note: potency is the fitted concentration of half-maximal effect
Target sequence (P15428 whole entry, looked up): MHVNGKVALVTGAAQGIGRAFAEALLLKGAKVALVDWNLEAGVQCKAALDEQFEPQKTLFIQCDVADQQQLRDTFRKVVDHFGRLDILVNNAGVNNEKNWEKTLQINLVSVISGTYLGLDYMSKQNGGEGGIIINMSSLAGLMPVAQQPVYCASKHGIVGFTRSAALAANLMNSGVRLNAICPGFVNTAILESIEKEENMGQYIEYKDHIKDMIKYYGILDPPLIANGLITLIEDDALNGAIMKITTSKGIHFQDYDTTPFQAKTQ
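NADH formation kinetics: reaction with 30 uM PGE2 and 1 mM NAD+ (final), 20 nM enzyme, Tris-HCl pH 8 with Tween 20, after 15 min compound preincubation at room temperature. Fluorescence change, last versus first of five reads.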
* marks the source's active call; other numbers are inactive results; u = inconclusive; x = not tested or not shown; [ ] = dose if it differs, or a comment. An excerpt weighted towards active compounds, which were near 9% of everything screened. Unless noted, calls come from the whole dose curve; as a rule, active = well fitted inhibition curve with a large enough effect (not every such curve was filed as active); inconclusive = small, poorly fitted or top-dose-only effect, or another doubt; inactive = no such curve, though single readings can be large or run the other way. Unless noted, % is set by controls: 0 for no effect and ±100 for the full control effect.

SMILES	IMPase inh	ALDH1A1 inh	HPGD inh
CCNC(=S)Nc1ccc(N2CCCCC2)cc1	x	25.1µM*	x
COC(=O)/C(=C/c1ccco1)NC(=O)c1ccco1	x	10µM*	-16.6%
CCCCCCCCCCCCCCCC(=O)C1=C(O)C(CO)OC1=O (stereo unspecified)	x	-5.3%	x
CC1(C)CC(=O)C=C(N=CC2=C(O)CC(C)(C)CC2=O)C1	3.0	8.91µM*	-13.7%
Cc1ccc(C)c(SCC(=O)OCC(=O)c2ccco2)c1	-2.2	u	17.8µM*
COc1cccc(C2=CC(c3cc(OC)ccc3OC)n3nnnc3N2)c1 (stereo unspecified)	10.0	25.1µM*	-13.4%
Cc1cc(C)c(NC(=O)Cn2c(=O)n(-c3ccc(CC(=O)NCC4CCCO4)cc3)c(=O)c3ccccc32)c(C)c1 (stereo unspecified)	x	2.3%	x
NC(=O)C1CCN(c2nc(C3CC3)nc3c2nnn3Cc2ccccc2Cl)CC1	0.5	-13.1%	-18.2%
CN(C)S(=O)(=O)c1ccc(NC(=O)COC(=O)C2CC3CCCC(C2)C3=O)cc1 (stereo unspecified)	x	-4.0%	x
CN=C(C)/C(C(=O)OC)=C(/O)c1ccc(Cl)cc1Cl	x	-1.6%	x
O=C(Nc1ccc(C(F)(F)F)cc1)c1cnc(N2CCN(c3ccccn3)CC2)c2ccccc12	x	-4.0%	x
Cc1ccc2c(c1)[nH]c1c(N3CCN(Cc4ccc5c(c4)OCO5)CC3)ncnc12	14.5	-8.5%	x
O=C(COc1ccc2oc3c(c2c1)CCCC3)Nc1ccc(Br)cc1	1.1	x	x
S=c1nc(-c2ccccc2Cl)n(Cc2cccnc2)c2c1CCCC2	x	6.4%	-4.4%
CN(C(=O)COC(=O)c1ccc(S(=O)(=O)N2CCOCC2)cc1)C1CCCCC1	x	2.9%	x
CC(C)(C)CC(=O)O/N=C(\N)c1ccncc1	x	5.8%	x
CSC1=N/C(=C\c2ccc(C)s2)C(=O)S1	x	-14.2%	-4.8%
COc1ccc(N=CC2=C(O)CC(c3ccccc3)CC2=O)c(OC)c1 (stereo unspecified)	x	14.1µM*	-10.6%
Cc1ccc(C)c(CSc2ccc3nnc(-c4ccccn4)n3n2)c1	x	12.9%	x
COc1ccc(-n2nc3ccc(NC(=O)c4cccc(OCCC(C)C)c4)cc3n2)cc1	-12.9	x	x
CC#CCN1c2ccccc2[C@]23C[C@@H](C(=O)OC)N(S(=O)(=O)c4ccc(C#N)cc4)C2=NC(C(=O)OC)=C(C(=O)OC)[C@H]13	x	6.0%[13.5 µM]	-8.3%
CC(C)Cn1c(N)c(C(=O)CSc2nc3ccccc3c(=O)n2CCCN2CCOCC2)c(=O)n(C)c1=O	x	8.5%	x
C=CCN(c1ccc(C(=O)NC(C)C)cc1)S(C)(=O)=O	4.7	1.7%	-14.7%
CCOc1ccc(NC(=O)CSc2n[nH]c(=O)n2-c2ccccc2)cc1	2.4	u	-12.7%
CCCOc1ccc(N2C(=O)CC(N3CCN(S(=O)(=O)c4ccccc4)CC3)C2=O)cc1 (stereo unspecified)	5.1	u	-13.5%
SMILES	IMPase inh	ALDH1A1 inh	HPGD inh
CC1CCCN(c2ccc(C(=O)Nc3ccc4c(c3)OCO4)cc2[N+](=O)[O-])C1 (stereo unspecified)	x	u	-10.9%
CC(Sc1cnccn1)C(=O)O (stereo unspecified)	x	5.3%	x
CCC(=O)c1ccc(OCc2ccc(C(=O)OC)o2)c(OC)c1	0.8	u	22.4µM*
Cc1ccc(C)c(NC(=S)NNC(=O)c2csc3c2CCCC3)c1	6.0	8.91µM*	-10.8%
COc1ccc(-c2csc3nc(-c4ccc(F)cc4)oc(=O)c23)cc1OC	9.4	x	x
O=C(c1cccc(F)c1)N1CCc2ccccc2C1	-7.3	14.1µM*	5.01µM*
O=C(/C=C/c1c(F)cccc1Cl)c1ccc(F)cc1	8.3	-44.4%	12.6µM*
O=C(/C=C/c1ccco1)NCCCN1CCN(CCCNC(=O)/C=C/c2ccco2)CC1	x	-0.4%	-1.9%
CCN1C(=O)CSc2ccc(C(=O)NC3CCCCC3)cc21	-4.0	12.6µM*	-3.8%
N#CCCN(Cc1cccnc1)C(=O)c1ccc(S(=O)(=O)N2CCOCC2)cc1	-0.1	-3.4%	-14.9%
O=C(Cn1cnc2c(oc3ccccc32)c1=O)N1CCCc2ccccc21	-2.4	20µM*	-7.0%
CC1=CC(C)(C)Nc2ccc(OC(=O)c3ccco3)cc21	3.6	5.3%	-19.5%
Cc1nc(N2CCCCC2)sc1C(=O)c1ccc(Cl)c([N+](=O)[O-])c1	x	7.94µM*	x
CCC(=O)c1ccc(OCC(=O)Nc2nn3cnnc3s2)cc1	1.6	0.6%	-20.7%
COc1ccccc1Cn1cccc1C=O	x	14.1µM*	x
COc1cccc(CNC(=O)CN2CCC(c3nc4ccc(C)cc4[nH]3)CC2)c1	x	4.2%	x

Screens from PubChem.
